High-throughput results as filed in PubChem.
Hsp90 Hop PPI – changes Hsp90-Hop TPR2A binding signal, up or down | Potency, µM (top dose mostly 57 µM) | 0.44% of 71,000 active | AID 595 | AlphaScreen TPR2A-His6 binding biotin-Hsp90 C-terminal peptide; active = well fitted curve in either direction with a large enough effect; inconclusive = small, poorly fitted or top-dose-only effect, or another doubt
GFP derepression – derepresses silenced GFP locus in mouse C127i cells; mouse C127i GFP locus derepression, cytometry, 30 h; 0.09% of 68,000 active; Potency, µM (doses to about 46.1 µM); AID 597
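Murine C127i mammary cells carrying a silenced, stably integrated CMV-driven GFP reporter were treated with compound for 30 hours at 37 C. After PBS washes, GFP-positive cells were counted by laser-scanning microplate cytometry.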
HBB splicing – alters splicing of the hemoglobin beta chain. HBB splicing reporter cell assay, activation; EGFP reporter with mutant IVS2-654 intron; response scale: normalised to 500 nM splice-correcting PNA. Potency, µM (doses to about 46.1 µM), most hits filed as activators. 0.06% of 65,000 active
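Compounds were applied for 2 days to HeLa EGFP-654 cells, 500/well in Optimem with 2% FCS. The reporter's EGFP is disrupted by mis-splicing of beta-globin intron IVS2-654. Readout: summed well GFP fluorescence from 488 nm laser scanning; reference was 500 nM antisense […] 654 PNA.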
Tau fil binding – binds recombinant human tau filaments; P10636; recombinant tau filaments, thioflavin S fluorescence, 15 h; filaments grown with octadecylsulfate alongside compound; Potency, µM (titrated, usually from 57.1 µM); 2% of 71,000 active; AID 596;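 note: actives lower thioflavin S fluorescence by blocking filaments or displacing dye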
Target sequence (P10636 whole entry, looked up): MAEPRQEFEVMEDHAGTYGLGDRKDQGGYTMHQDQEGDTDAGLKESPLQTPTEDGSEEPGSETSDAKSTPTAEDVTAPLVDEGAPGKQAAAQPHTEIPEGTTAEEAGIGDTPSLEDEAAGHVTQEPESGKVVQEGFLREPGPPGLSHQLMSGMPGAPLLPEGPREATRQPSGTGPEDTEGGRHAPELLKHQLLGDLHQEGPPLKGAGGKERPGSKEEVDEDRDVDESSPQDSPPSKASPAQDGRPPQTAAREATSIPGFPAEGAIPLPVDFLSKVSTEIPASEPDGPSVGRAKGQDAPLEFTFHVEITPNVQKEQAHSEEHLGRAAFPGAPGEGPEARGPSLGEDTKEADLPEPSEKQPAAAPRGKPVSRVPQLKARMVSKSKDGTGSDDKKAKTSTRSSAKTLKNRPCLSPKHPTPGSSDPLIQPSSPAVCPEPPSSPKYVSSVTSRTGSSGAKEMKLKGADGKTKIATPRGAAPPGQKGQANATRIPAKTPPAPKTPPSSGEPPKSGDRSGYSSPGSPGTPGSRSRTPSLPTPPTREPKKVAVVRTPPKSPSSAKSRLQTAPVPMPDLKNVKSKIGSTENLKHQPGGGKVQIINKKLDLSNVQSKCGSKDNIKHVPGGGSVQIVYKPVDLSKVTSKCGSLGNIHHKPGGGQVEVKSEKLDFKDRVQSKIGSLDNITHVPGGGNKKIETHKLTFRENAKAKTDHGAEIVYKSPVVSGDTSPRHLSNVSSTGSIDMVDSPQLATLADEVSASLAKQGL
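His-tagged recombinant human tau (exons 2, 3 and 10 included), 1 uM, was induced to fibrillize by 30 uM sodium octadecylsulfate with compound present. After 15 h at 37 C, thioflavine S fluorescence (ex 450, em 510 nm) was read.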
Ub-GFP proteasome – proteasome inhibitors stabilizing ubiquitin-GFP reporter. AID 526. Ubiquitin-GFP reporter cells, proteasome inhibition, GFP fluorescence; response scale: untreated = 0%, 10 µM MG-132 = 100%. Potency, µM (highest dose often 45.9 µM), hits mostly activators. 67,000 tested, under 10 active; active = well fitted activation curve with a large enough effect, not every such curve was filed as active; inconclusive = small, poorly fitted or top-dose-only effect, or another doubt; inactive = no such curve, though single readings can be large or run the other way
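U2OS Ub(G76V)-GFP reporter; O/N plating, 0.5% FBS; cpd 46 uM–2.9 nM, 4 h, 37 °C; GFP+ cell count, 488/515 nm; norm. to basal vs 10 uM MG-132; CRC fit.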
ERK AVP inh – inhibitors of vasopressin-stimulated ERK signaling pathway. Potency, µM (highest dose often 57.5 µM), hits mostly inhibitors. HEK293-V1b, vasopressin-stimulated pERK AlphaScreen. AID 995. 0.99% of 72,000 active; note: nearly all actives have a fitted effect of over 55% in size
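Overnight-seeded V1b-HEK293 cells in 1% FBS got compound, then vasopressin (25 nM final, 5 min, 37C), then lysis buffer. AlphaScreen detection of phospho-ERK; activity normalized to basal and full-stimulation controls.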
Large screens that a line does not name were inactive. An excerpt weighted towards active compounds, which were near 3% of everything screened. Unless noted, calls come from the whole dose curve; as a rule, active = well fitted curve in the direction sought with a large enough effect; inconclusive = small, poorly fitted or top-dose-only effect, or another doubt; inactive = no such curve, though single readings can be large; an effect the other way counts as inactive or inconclusive.

CNC(=O)c1c(NC(=O)c2nc3ccccc3s2)sc2c1CCC2	HBB splicing inconclusive, Tau fil binding 0.63µM (no result: GFP derepression, ERK AVP inh)
CN(Cc1ccccc1)C(=O)N[C@@H](Cc1ccccc1)C(=O)O	none
COc1ccccc1CNc1ccnc(-c2cccc(C#N)c2)n1	ERK AVP inh 32µM
CC(C)Cn1c(N)c(C(=O)COC(=O)c2cc(-c3ccco3)nc3ccccc23)c(=O)n(C)c1=O	Tau fil binding 12.6µM
CCOC(=O)Nc1nc(-c2ccccc2)c(C)s1	none
O=C(Nc1nc2c(ccc3ccccc32)s1)c1ccco1	ERK AVP inh 13µM
N#Cc1c(NC(=O)c2ccncc2)sc2c1CCC2	Tau fil binding 15.8µM
Nc1nc(N)c(N=Nc2ccc(C(=O)O)c(O)c2)c(N)n1	none
COc1ccc(Nc2cc(C)nc3ccccc23)cc1	none (no result: Hsp90 Hop PPI, HBB splicing, Tau fil binding, Ub-GFP proteasome, ERK AVP inh)
O=C1c2ccc(O)c(O)c2C(=O)c2c(O)ccc(O)c21	ERK AVP inh 3.16µM (no result: Hsp90 Hop PPI, GFP derepression, HBB splicing, Tau fil binding, Ub-GFP proteasome)
O=C(Cc1cccs1)Nc1nc(-c2ccccc2)cs1	ERK AVP inh 10µM (no result: HBB splicing)
Cc1cccc(-n2c(SCC(=O)Nc3nnc(C)s3)nnc2-c2ccoc2C)c1	Hsp90 Hop PPI inconclusive, Tau fil binding 15.8µM
COc1cccc(Nc2ncc3nc(-c4ccc(F)cc4)c(=O)n(CCC#N)c3n2)c1	HBB splicing inconclusive, Ub-GFP proteasome inconclusive
CC(=O)O[C@@H]1C[C@]2(C)[C@H](C[C@@H](O)[C@H]3[C@@]4(C)CC[C@@H](O)[C@@H](C)[C@@H]4CC[C@@]32C)/C1=C(\CCC=C(C)C)C(=O)O	none
O=[N+]([O-])c1ccc2c(c1)S(=O)c1ccccc1-2 (stereo unspecified)	none
N[C@@]1(C(=O)O)CCC[C@@H]1C(=O)O	none
O=C(O)C(F)(F)C(F)(F)C(F)(F)C(F)(F)C(=O)O	none
O=c1/c(=C\c2ccc3c(c2)OCO3)sc2n1CCCN=2	ERK AVP inh 10µM (no result: HBB splicing)
COCC(=O)NCc1ccc2c(c1)OCO2	none
CC[C@]1(O)C[C@H]2CN(CCc3c([nH]c4ccccc34)[C@](C(=O)OC)(c3cc4c(cc3OC)N(C)[C@@H]3[C@](O)(C(=O)OC)[C@H](OC(C)=O)[C@]5(CC)C=CCN6CC[C@]43[C@@H]65)C2)C1	ERK AVP inh inconclusive
CCOc1cc(C)nc(NCCc2ccc(OC)c(OC)c2)n1	none (no result: HBB splicing)
O=C(CCNS(=O)(=O)c1ccc2c(c1)CCC(=O)N2)NCc1ccc2c(c1)OCO2	none
O=P(O)(O)O[C@@H]1O[C@H](CO)[C@@H](O)[C@H](O)[C@@H]1O	none
O=C(CCc1ccc(O)cc1)c1c(O)cc(O)cc1O[C@@H]1O[C@@H](CO)[C@@H](O)[C@@H](O)[C@H]1O	Hsp90 Hop PPI inconclusive, Tau fil binding inconclusive (no result: HBB splicing, ERK AVP inh)
Cc1cc(C)n2nc(C(=O)OCC(=O)Nc3ccc4c(c3)OCO4)nc2n1	none
O=C(Nc1cccc(-c2cnc3ccccc3n2)c1)c1ccco1	Tau fil binding 31.6µM, ERK AVP inh inconclusive
COc1ccc2c(c1)Cc1sc(NC(=O)c3cccs3)nc1-2	Tau fil binding 25µM, ERK AVP inh inconclusive
O=C1CCCC2=C1C(c1ccco1)Nc1ccc3ccccc3c12 (stereo unspecified)	Tau fil binding 13µM
N#Cc1cc2c(nc1SCc1ccncc1)CCC2	Tau fil binding 6.3µM
C[N+]1(C)CCc2cc(O)c(O)cc2[C@H]1Cc1ccc(O)c(O)c1	none
COc1ccccc1N1C(=O)N(C(C)=O)C2C1Nc1ccccc1N2C (stereo unspecified)	Hsp90 Hop PPI inconclusive, ERK AVP inh 25.1µM
N[C@@H](Cc1c[nH]c2ccc([N+](=O)[O-])cc12)C(=O)O	none
CCn1c(CNc2nc(-c3ccccc3)cs2)nnc1SCC(=O)NCc1ccco1	none
O=S(=O)(O)c1ccc2cc(N=Nc3cc(S(=O)(=O)O)c4cccnc4c3O)ccc2c1	Hsp90 Hop PPI inconclusive
O=C(Nc1cnn(Cc2ccc(F)cc2)c1)c1cc2nc(-c3ccco3)cc(C(F)(F)F)n2n1	Tau fil binding 16µM (no result: HBB splicing)
C[C@]12C=CC(=O)C=C1CC[C@@H]1[C@H]3C[C@@H](O)[C@](O)(C(=O)CO)[C@]3(C)C[C@H](O)[C@]12F	none (no result: ERK AVP inh)
NCCNCCNCCN	Hsp90 Hop PPI 6.3µM (no result: GFP derepression, Ub-GFP proteasome)
CCOC(=O)C1=C(C)NC2=C(C(=O)c3ccccc32)C1c1cccnc1 (stereo unspecified)	Tau fil binding 3.16µM, ERK AVP inh inconclusive
COCCN(CCOC)c1nc(C)nc2c1nc(-c1ccccc1)n2CC1CCN(C)CC1	none (no result: GFP derepression)
CC1Cc2ccccc2N1C(=O)CCS(=O)(=O)c1cccc2nonc12 (stereo unspecified)	none
N[C@@H]1CCN(O)C1=O	Tau fil binding inconclusive
CC(C)CN(C(=O)c1ccc(=O)n(C)n1)c1nc2ccccc2s1	Hsp90 Hop PPI inconclusive, Tau fil binding 25µM
COc1cc2c3cc1Oc1cc(ccc1O)C[C@@H]1c4c(cc(OC)c(O)c4Oc4ccc(cc4)C[C@H]3[N+](C)(C)CC2)CC[N+]1(C)C	none
CCCCNc1nc(C)nc2c1nc(-c1ccccc1)n2C1CCN(Cc2ccccc2)C1 (stereo unspecified)	none (no result: GFP derepression)
c1ccc(Cc2nnc3sc(-c4ccco4)nn23)cc1	Tau fil binding 16µM (no result: GFP derepression, ERK AVP inh)
S=C(c1ccc(-c2ccc(Cl)c(Cl)c2)o1)N1CCOCC1	Hsp90 Hop PPI inconclusive, Tau fil binding 10µM, ERK AVP inh inconclusive
COc1ccc(-c2coc3c(O)c(OC)ccc3c2=O)cc1	none (no result: Hsp90 Hop PPI, GFP derepression, HBB splicing, Tau fil binding, Ub-GFP proteasome)
O=C(O)CCC(=O)Nc1ccc2ccccc2c1	none
O=C1c2oc3ccc(F)cc3c(=O)c2C(c2cccc(O)c2)N1CCCN1CCOCC1 (stereo unspecified)	none (no result: GFP derepression, ERK AVP inh)
Cc1ccc(C)c(N2CCN(C(=O)CCS(=O)(=O)c3cccc4nonc34)CC2)c1	Tau fil binding 32µM
Cc1cc(C(=O)CSc2nncs2)c(C)n1-c1ccc2c(c1)OCO2	ERK AVP inh 32µM
COC(=O)c1ccc(N/C(C)=C/C(=O)c2ccc(C)o2)cc1	none
C=CCn1c(NC(=O)c2ccccc2)c(C#N)c2nc3ccccc3nc21	HBB splicing 25µM, ERK AVP inh inconclusive
c1nc(N2CCC3(CC2)OCCO3)c2c3c(sc2n1)CCCC3	ERK AVP inh 32µM
Cc1nn(Cc2ccccc2)c(C)c1NC(=O)c1cc2nc(-c3ccco3)cc(C(F)(F)F)n2n1	Tau fil binding 16µM, ERK AVP inh inconclusive
c1ccc2cc(NCNc3ccc4ccccc4c3)ccc2c1	Hsp90 Hop PPI inconclusive, Tau fil binding 2.51µM
CCCCC#Cc1nc(NC)c2ncn([C@@H]3O[C@@H](CO)[C@H](O)[C@H]3O)c2n1	ERK AVP inh inconclusive (no result: HBB splicing)
c1csc(-c2ncc3ccccn23)c1	none
Cc1ccc(N=Nc2c(O)ccc3cc(S(=O)(=O)O)ccc23)cc1	Hsp90 Hop PPI inconclusive, Tau fil binding 3.2µM
